Source: PubChem
In the library only some 11% were active in any assay of this set; here they are far more common.
ALDH1A1 block: qHTS Assay for Inhibitors of Aldehyde Dehydrogenase 1 (ALDH1A1) | Purified ALDH1A1, NADH fluorescence, propionaldehyde substrate | Potency, µM (doses to about 75.3 µM), usual class: inhibitors | actives 7.3% (n = 220,000); active = well fitted inhibition curve with a large enough effect, not every such curve was filed as active; inconclusive = small, poorly fitted or top-dose-only effect, or another doubt; inactive = no such curve, though single readings can be large or run the other way
IMPase cell inh: qHTS Assay for Identifying the Cell-Membrane Permeable IMPase Inhibitors | 120,000 tested, under 10 active | AID 901, 2007 | Inositol monophosphatase 1 (Rattus norvegicus), P97697 | CHO-M1 cells, IP1 accumulation, HTRF TR-FRET ratio | inhibition (IP1 accumulation), % at 46.1 µM; active = well fitted curve in the direction sought with a large enough effect in the signal ratio, not every such curve was filed as active; inconclusive = small, poorly fitted or top-dose-only effect, or a change in a side signal; inactive = no such curve, though single readings can be large or run the other way; the % refers to the signal ratio;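 also: cells stimulated with carbachol in lithium chloride buffer; higher means more IMPase inhibition seen as more IP1 and lower FRET ratio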
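The IP-One HTRF competitive assay in carbachol-stimulated CHO-M1 cells quantifies cellular IP1. Compounds spanned up to 46 uM final, and activity is expressed as AC50 from concentration-response fits of the ratio and donor data.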
HPGD inh: qHTS Assay for Inhibitors of HPGD (15-Hydroxyprostaglandin Dehydrogenase). purified HPGD, NADH fluorescence kinetic, PGE2 substrate. Potency, µM, actives largely listed as inhibitors. actives 4.3% (n = 150,000). AID 894, 2007; active = well fitted inhibition curve with a large enough effect, not every such curve was filed as active; inconclusive = small, poorly fitted or top-dose-only effect, or another doubt; inactive = no such curve, though single readings can be large or run the other way
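NADH formation kinetics: reaction with 30 uM PGE2 and 1 mM NAD+ (final), 20 nM enzyme, Tris-HCl pH 8 with Tween 20, after 15 min compound preincubation at room temperature. Fluorescence change, last versus first of five reads.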
ALOX12 inhib: qHTS Assay for Inhibitors of 12-hLO (12-human lipoxygenase); Polyunsaturated fatty acid lipoxygenase ALOX12 (Homo sapiens), P18054; AID 1452, 2008; Potency, µM (highest dose often 57.1 µM), actives largely listed as inhibitors; purified 12-hLO, xylenol orange hydroperoxide absorbance; actives 0.12% (n = 150,000); also: nearly all actives have a fitted effect of over 55% in size
Target sequence (P18054 whole entry, looked up): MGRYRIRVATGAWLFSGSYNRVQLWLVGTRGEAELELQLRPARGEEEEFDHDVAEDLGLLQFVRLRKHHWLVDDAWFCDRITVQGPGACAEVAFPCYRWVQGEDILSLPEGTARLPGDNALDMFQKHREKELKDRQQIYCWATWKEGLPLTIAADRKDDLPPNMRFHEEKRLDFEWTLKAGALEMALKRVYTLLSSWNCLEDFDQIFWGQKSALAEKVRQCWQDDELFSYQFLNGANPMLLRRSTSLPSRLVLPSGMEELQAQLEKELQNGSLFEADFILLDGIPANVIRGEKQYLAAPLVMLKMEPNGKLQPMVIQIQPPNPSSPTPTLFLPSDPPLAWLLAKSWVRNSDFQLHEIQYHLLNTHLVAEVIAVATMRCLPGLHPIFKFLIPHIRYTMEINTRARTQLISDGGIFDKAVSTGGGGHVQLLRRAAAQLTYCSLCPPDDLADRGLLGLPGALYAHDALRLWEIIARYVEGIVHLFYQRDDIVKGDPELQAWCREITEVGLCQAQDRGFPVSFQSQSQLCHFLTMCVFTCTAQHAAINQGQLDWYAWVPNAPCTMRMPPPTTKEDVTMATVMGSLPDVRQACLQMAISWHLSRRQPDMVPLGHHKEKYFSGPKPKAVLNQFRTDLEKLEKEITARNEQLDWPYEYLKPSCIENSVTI
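Hydroperoxide formation by human 12-lipoxygenase from 40 uM arachidonic acid was followed colorimetrically via ferric-xylenol orange complex, using the 573/405 nm absorbance ratio. Enzyme concentration was 150 nM, with 30 min reaction at room temperature.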
PNC inhibitor: High Content Assay for Compounds that inhibit the Assembly of the Perinucleolar Compartment; PC3M PTB-GFP, PNC prevalence imaging, 16 h; hits give low values; activity change (PNC), negative = inhibition, % at 10 µM; actives 3.1% (n = 140,000); AID 2417, 2010;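 active = readout at or below -70, meaning at least 70% loss of cells showing the perinucleolar compartment, a nuclear body marking cancer cells; inconclusive = readout between -30 and a set limit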
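Compounds are pinned in duplicate onto adhered PC3M cells stably expressing GFP-tagged PTB and incubated 16 h at 37 C. Cells are then fixed, nuclei stained with Hoechst, and PNC-positive cells counted.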
IMPase Li cell: qHTS Assay for Identifying the Cell-Membrane Permeable IMPase Inhibitors: Potentiation with Lithium; CHO-M1 cells, IP1 TR-FRET (IP-One), carbachol + lithium; Potency, µM (series often up to 59.4 µM), usual class: inhibitors; actives 0.35% (n = 210,000);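 also: IP1 builds up when IMPase is blocked and the TR-FRET signal falls; nearly all actives have a fitted effect of over 50% in size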
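CHO-M1, 2000 cells/well, 16–30 h culture; cpd + low Li+, 30 min 37C; lysis with d2-IP1/Eu-anti-IP1 Ab, 10 min RT; TR-FRET 665/620 ratio and 620 channel; AC50 via Hill.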
Hits are given with their value; – = inactive; ? = inconclusive; · = no result shown; ! = a repeat was not active; [ ] = dose if it differs, or a comment. Unless noted, calls follow the shape of the dose curve; as a rule, active = well fitted curve in the direction sought with a large enough effect; inconclusive = small, poorly fitted or top-dose-only effect, or another doubt; inactive = no such curve, though single readings can be large; an effect the other way counts as inactive or inconclusive.

SMILES	ALDH1A1 block	IMPase cell inh	HPGD inh	ALOX12 inhib	PNC inhibitor	IMPase Li cell
O=C(O)c1cccc(S(=O)(=O)N2CCCC2)c1	–	–	–	–	–	–
COC(=O)c1cc(OC)c(OC)cc1NC(=O)CCCCCN1C(=O)CCC1=O	–	–	–	–	–	–
Cc1cnc(CNc2ccnc(-c3ccccc3CN(C)C)n2)cn1	?	·	·	·	·	–
Cc1cc(C2C(=O)CC(=O)CC2c2ccccc2)on1 (stereo unspecified)	10µM	?	–	?	–	–
C/C(NC(=O)c1ccccc1)=C1/C(=O)CC2C1C2(C)C (stereo unspecified)	?	–	?	–	–	–
Cc1cccc2c(N=Nc3ccc(S(=O)(=O)Nc4ccc(Cl)cc4)cc3[N+](=O)[O-])c(O)[nH]c12	–	·	·	·	·	–
COc1ccc(C(c2sc3nc(C)nn3c2O)N2CCc3ccccc3C2)cc1 (stereo unspecified)	?	–	22.4µM	–	–	–
CCN1CC(CN(C)Cc2cn(-c3ccc(C)cc3)nc2-c2cccc(C)c2)CC1=O (stereo unspecified)	–	·	·	·	·	–
Cc1nnc(N/N=C/c2cc([N+](=O)[O-])c(N3CCC(C)CC3)cc2N2CCC(C)CC2)n1N	7.1µM	–	25µM	–	–	–
COc1ccc(NC(=O)Cc2ccc(Cl)c(Cl)c2)cn1	–	·	·	·	·	–
O=C(Cc1ccccc1)c1nc2ccccc2s1	–	·	22.4µM	–	–	–
COCCNC(=O)/C=C/c1c(Cl)cccc1Cl	–	·	12.6µM	–	?	–
COc1ccc(S(=O)(=O)N[C@H](C(=O)N2CC[C@@]3(O)CCCC[C@H]3C2)c2ccccc2)cc1	12.6µM	–	–	–	–	–
Cc1ccc(C)c2[nH]c(=O)c(CN(Cc3cccs3)C(=S)NCc3ccco3)cc12	25.1µM	·	–	–	–	–
Cc1onc(-c2ccccc2)c1C(=O)N1CCN(S(=O)(=O)c2ccc3c(c2)OCCO3)CC1	3.2µM	–	–	–	?	–
CCOC(=O)c1ccc(-n2c(=S)sc3c(=O)[nH]c(C)nc32)cc1	7.1µM	–	6.3µM	–	?	–
O=C(Nc1cc(S(=O)(=O)N2CCOCC2)ccc1N1CCCC1)c1ccc2c(c1)S(=O)(=O)c1ccccc1C2=O	2.24µM	·	·	·	·	–
CC(C)c1[nH]nc2c1C(c1cccc(OC(=O)N3CCOCC3)c1)C(C#N)=C(N)O2 (stereo unspecified)	22µM	–	–	–	–	–
Cc1cc(/C=C2/NC(=S)NC2=O)c(C)n1-c1cccnc1	–	·	·	·	·	–
CSc1ccccc1-n1nnnc1SCC(=O)NCc1cccs1	15.8µM	–[0.369 µM]	–	–	?	–
N#C/C(=C\c1cccc([N+](=O)[O-])c1)c1nnc2n1CCCCC2	20µM	·	31.6µM	–	–	–
COc1cc(C(=O)N2CCN=C2c2ccccc2)cc(OC)c1OC	–	–	–	–	-100.0	–
CCOc1ccc(N(CC(=O)Nc2ccc3c(c2)OCO3)S(=O)(=O)c2ccccc2)cc1	·	–	·	·	·	·
CCOC(=O)c1c(-c2ccc(C)o2)csc1NC(=S)NC(=O)c1ccccc1Br	–	–	–	–	–	–
O=P(O)(O)C(O)(Cn1ccnc1)P(=O)(O)O	–	·	–	–[0.00818 µM]	·	–
SMILES	ALDH1A1 block	IMPase cell inh	HPGD inh	ALOX12 inhib	PNC inhibitor	IMPase Li cell
CCN(c1cccc(C)c1)S(=O)(=O)c1ccc(O)c(C(=O)O)c1	?	·	?	–	·	·
O=C(O)CC1(C(=O)O)CCCCC1	–[13.5 µM]	·	–	–[11.4 µM]	·	–
O=C(O)CC1S/C(=N/N=C/c2ccc(-c3ccc(Cl)cc3[N+](=O)[O-])o2)NC1=O (stereo unspecified)	22µM	–	8.9µM	?	–	–
COC(=O)C1=C(C)N(Cc2ccco2)C(=O)/C1=C\c1ccc([N+](=O)[O-])cc1	15µM	·	·	·	·	–
O=P1(O)Oc2c(-c3ccccc3)cc3ccccc3c2-c2c(c(-c3ccccc3)cc3ccccc23)O1	–	·	–	·	·	–
Cn1cccc1C(=O)N1CCC[C@@]2(CCN(C(c3ccccc3)c3ccccc3)C2)C1	–	·	–	–	·	–
COc1ccccc1NC(=O)C1=C(C)Nc2nnnn2C1c1cc(Br)c(O)c(OC)c1 (stereo unspecified)	·	–	·	·	·	·
CCOC(=O)c1ccc(CC(=O)c2ccc(O)cc2O)o1	?	–	–	–	?	–
CCOC(=O)CC12CN3CN(C1)CC(CC(=O)OCC)(C3)C2=O	–	–	–	–	?	–
CCCOc1c(Cl)cc(/C=N/O)cc1OCC	?	–	25µM	–	–	–
O=C(C1CCC(CNc2c(N3CCCCC3)c(=O)c2=O)CC1)N1CCc2ccccc2C1 (stereo unspecified)	–	–	0.56µM	–	–	–
CCCCCC(O)(CCN1CCCCC1)c1ccc(OCC)cc1 (stereo unspecified)	1.78µM	·	·	·	·	–
Cc1ccc2[nH]c(=O)c(C(c3nnnn3C3CCCC3)N3CCCc4ccccc43)cc2c1 (stereo unspecified)	14µM	–	–	–	–	–
Cn1c(=O)[nH]c(=O)c2c1nc(SCCN1CCOCC1)n2CCCc1ccccc1	–	–	35µM	–	?	–
CC(C)[C@@H]1NC(=O)c2cc([N+](=O)[O-])cc(I)c2NCC[C@@H](C(N)=O)NC(=O)[C@H](CO)NC1=O	–	·	–	–	–	–
COc1cccc(C2C(C(=O)c3cc4ccccc4o3)=C(O)C(=O)N2c2cc(C)on2)c1OC (stereo unspecified)	?	?	–	–	–	11µM
O=C(Nc1nnc(SCC(=O)N2CCCCC2)s1)c1cccs1	?	–	14µM	–	–	–
CC(=O)OC[C@@H]1O[C@H](CCO/N=C(\C)CCN2CCCCc3nc(C)c(C)cc32)C=C[C@@H]1OC(C)=O	–[13.5 µM]	·	·	·	·	·
O=C(O)CSc1nc2ccccc2s1	–	·	·	·	·	·
CC(=O)c1cccc(Nc2nc(-c3cccc([N+](=O)[O-])c3)cs2)c1	?	–	–	–	-85	–
COC(=O)c1ccc2c(=O)n(CCN3CCOCC3)c(SCC(=O)C(C)(C)C)nc2c1	13µM	–	–	–	–	–
Cc1ccc(N2C(=O)c3ccccc3C2=O)cc1Cl	–	–	–	–	–	–
Cc1ccc(C2C(C(N)=S)=C(N)OC3=C2C(=O)CC(C)(C)C3)cc1 (stereo unspecified)	14.1µM	?	–	–	?	–
O=C(O)CNC(=O)c1nc(-c2ccccc2)n(-c2ccccc2)n1	?	·	–	–	?	–
CC(NCc1ccc(F)cc1)C(=O)NC1CCCCC1 (stereo unspecified)	–	·	·	·	·	–
O=C(CCCCn1c(=S)[nH]c2ccsc2c1=O)NCc1ccco1	–	–	14.1µM	–	–	–
CCOc1ccccc1Nc1nc2ccccc2n1C(C)C	–	·	·	·	·	–
COc1ccc(/C=C2/C(=O)N(c3nc4ccccc4s3)N=C2CSc2ccc(Cl)cc2)cc1	?	–	14.1µM	–	–	–
Cc1ccc(NC(=S)Nc2cccc3cnccc23)cc1C	2.5µM	·	·	·	·	–
